IMPase inh = cell-permeable inhibitors of inositol monophosphatase (IMPase); CHO-M1 cells, IP1 accumulation, HTRF TR-FRET ratio; inhibition (IP1 accumulation), % at 46.1 µM; 120,000 tested, under 10 active; active = well fitted curve in the direction sought with a large enough effect in the signal ratio, not every such curve was filed as active; inconclusive = small, poorly fitted or top-dose-only effect, or a change in a side signal; inactive = no such curve, though single readings can be large or run the other way; the % refers to the signal ratio;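 also: cells stimulated with carbachol in lithium chloride buffer; plate controls were DMSO basal wells for no effect and reference inhibitor wells for full effect; higher means more IMPase inhibition seen as more IP1 and lower FRET ratio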
Target sequence (P97697 whole entry, looked up): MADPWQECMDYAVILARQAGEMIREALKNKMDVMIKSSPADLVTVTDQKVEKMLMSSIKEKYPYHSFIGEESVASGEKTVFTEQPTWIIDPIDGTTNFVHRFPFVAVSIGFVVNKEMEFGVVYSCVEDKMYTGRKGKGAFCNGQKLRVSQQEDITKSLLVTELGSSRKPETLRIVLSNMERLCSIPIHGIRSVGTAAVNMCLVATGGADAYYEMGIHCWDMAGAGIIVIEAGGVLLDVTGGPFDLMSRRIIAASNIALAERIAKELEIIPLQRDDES
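In this qHTS, compounds (final up to 46 uM) act on CHO-M1 cells that are then activated through the M1 receptor with carbachol, in pH 7.4 buffer containing 50 mM LiCl, for 30 min. IP1 accumulation is quantified by the IP-One immunoassay.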
IMPase Li inh = IMPase inhibition in cells with lithium potentiation; AID 1457; 210,000 compounds, 0.35% hits; CHO-M1 cells, IP1 TR-FRET (IP-One), carbachol + lithium; Potency, µM (highest dose often 59.4 µM), for inactives: top-dose activity, negative = IMPase inhibition, hits mostly inhibitors;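 also: IP1 builds up when IMPase is blocked and the TR-FRET signal falls; potency is read from the fitted curve at half-maximal effect; plate controls were basal vehicle for no effect and high inhibitor control for full effect; nearly all actives have a fitted effect of over 50% in size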
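Readout is a homogeneous TR-FRET IP1 immunoassay (Ex 320, Em 665 and 620), where raised cytosolic IP1 lowers signal. Cells were CHO-M1 treated 30 min at 37C with test compounds plus a little lithium; AC50 values came from Hill-equation fitting.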
PNC inhibitor = inhibitors of perinucleolar compartment assembly; PC3M PTB-GFP, PNC prevalence imaging, 16 h; active compounds read low; activity change (PNC), negative = inhibition, % at 10 µM; 140,000 compounds, 3.1% hits; AID 2417;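 active = readout at or below -70, meaning at least 70% loss of cells showing the perinucleolar compartment, a nuclear body marking cancer cells; inconclusive = readout between -30 and a set limit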;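 also: plate controls were DMSO wells for no effect and camptothecin positive control wells for full effect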
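Compounds are pinned in duplicate onto adhered PC3M cells stably expressing GFP-tagged PTB and incubated 16 h at 37 C. Cells are then fixed, nuclei stained with Hoechst, and PNC-positive cells counted.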
HPGD block = HPGD (human) dehydrogenase inhibition | P15428 | purified HPGD, NADH fluorescence kinetic, PGE2 substrate | Potency, µM, for the others: at the top dose activity change, negative = inhibition, most hits filed as inhibitors | 150,000 compounds, 4.3% hits | AID 894; active = well fitted inhibition curve with a large enough effect, not every such curve was filed as active; inconclusive = small, poorly fitted or top-dose-only effect, or another doubt; inactive = no such curve, though single readings can be large or run the other way; also: potency is read from the fitted curve at half-maximal effect
Target sequence (P15428 whole entry, looked up): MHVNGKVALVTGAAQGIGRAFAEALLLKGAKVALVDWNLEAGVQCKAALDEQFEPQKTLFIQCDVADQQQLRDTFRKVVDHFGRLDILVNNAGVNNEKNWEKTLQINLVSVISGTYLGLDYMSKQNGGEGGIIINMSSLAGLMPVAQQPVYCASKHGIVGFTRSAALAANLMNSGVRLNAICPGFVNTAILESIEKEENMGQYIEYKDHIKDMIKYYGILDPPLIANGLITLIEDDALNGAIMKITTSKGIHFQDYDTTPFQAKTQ
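NADH formation kinetics: reaction with 30 uM PGE2 and 1 mM NAD+ (final), 20 nM enzyme, Tris-HCl pH 8 with Tween 20, after 15 min compound preincubation at room temperature. Fluorescence change, last versus first of five reads.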
ALDH1A1 inh = blocks purified human ALDH1A1 activity; Purified ALDH1A1, NADH fluorescence, propionaldehyde substrate; Potency, µM (top dose mostly 75.3 µM), inactives show at the highest dose activity, negative = inhibition, hits mostly inhibitors; 220,000 compounds, 7.3% hits; P00352; active = well fitted inhibition curve with a large enough effect, not every such curve was filed as active; inconclusive = small, poorly fitted or top-dose-only effect, or another doubt; inactive = no such curve, though single readings can be large or run the other way;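 also: potency is read from the fitted curve at half-maximal effect; plate controls were no enzyme wells and a reference inhibitor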
NPSR antagonist = blocks cAMP signaling of the human neuropeptide S receptor; 220,000 compounds, 1% hits; CHO-NPSR cells, cAMP TR-FRET, antagonist mode; AID 1461; Q6W5P4; Potency, µM (titrated, usually from 38.3 µM), inactives show at the top dose activity change, negative = inhibition, usual class: inhibitors; also: potency is read from the fitted curve at half-maximal effect; nearly all actives have a fitted effect of over 50% in size
Active calls of the source: *; ? = inconclusive; / = no result shown; [ ] = another dose, or the depositor's remark. This is a sample that favours compounds with a hit; in the whole collection about 11% have one here. Unless noted, calls follow the shape of the dose curve; as a rule, active = well fitted curve in the direction sought with a large enough effect; inconclusive = small, poorly fitted or top-dose-only effect, or another doubt; inactive = no such curve, though single readings can be large; an effect the other way counts as inactive or inconclusive. Unless noted, % is scaled to controls: 0 for no effect and ±100 for the full control effect.

SMILES	IMPase inh	IMPase Li inh	PNC inhibitor	HPGD block	ALDH1A1 inh	NPSR antagonist
O=C(CCn1cnc2ccccc2c1=O)Nc1nc2c(s1)CCCC2	7	-3%[38.3 µM]	?	-3%	10%	-2%[46.1 µM]
O=C(COC(=O)c1ccccc1Nc1ccc(SC(F)F)cc1)NC1CC1	/	2%	-27	?	-7%	-14%
CCCn1c(/N=C/c2ccc3c(c2)OCO3)nc2ccccc21	1	16%[38.3 µM]	25	-24%	14µM*	-19%[46.1 µM]
O=C(C1CCCN(S(=O)(=O)c2ccc(Br)s2)C1)N1CCCCCC1 (configuration not stated)	4	7%[38.3 µM]	-3	-11%	5.6µM*	?
S=C(NCc1cccnc1)Nc1cccc2ccccc12	/	6%	-7	-20%	5µM*	12%
CCC(C)Nc1nc(Cl)nc(N(C#N)CN2C(=O)c3ccccc3S2(=O)=O)n1 (configuration not stated)	/	15%	/	/	13µM*	-33%
O=C1c2ccccc2C(=O)c2c(NCCCN(CCO)CCO)cccc21	/	25%	/	/	?	13µM*
O=C(/C=C/c1ccco1)c1ccc(NC(=O)C23CC4CC(CC(C4)C2)C3)cc1	4	14%	44	?	25µM*	-29%[46.1 µM]
O=C(Nc1ccccc1F)c1cnccn1	/	-2%	/	/	7%	5%
Cc1ccccc1C(=O)NC(=S)Nc1sc2c(c1C#N)CCC(C)C2 (configuration not stated)	-6	-10%[38.3 µM]	?	-21%	10µM*	-2%[46.1 µM]
Cc1ccc(S(=O)(=O)Oc2cccc(/C=N/n3cnnc3)c2)cc1	/	2%	18	?	0.89µM*	-4%
O=C(CSc1ccc2nnc(-c3ccc(Cl)cc3)n2n1)N1CCc2ccccc21	-1	34%[38.3 µM]	?	14µM*	?	-6%[46.1 µM]
Cc1csc(NC(=O)Cn2cnnn2)n1	-3	-1%[38.3 µM]	-5	-11%	18%	-4%[46.1 µM]
N#CC1=C(N)OC2=C(C(=O)CCC2)C12CCC1(CC2)OCCO1	5	-17%[38.3 µM]	-28	-3%	?	-5%[46.1 µM]
O=C(NC(=S)Nc1nc(-c2cccc([N+](=O)[O-])c2)cs1)c1cc(Cl)ccc1Cl	/	14%	/	/	28µM*	-8%
Cn1c(=O)oc2cc(S(=O)(=O)N3CCCC(C(=O)Nc4ccc5c(c4)OCCO5)C3)ccc21 (configuration not stated)	6	2%[38.3 µM]	?	-13%	-10%	0%[46.1 µM]
COc1ccc(CNC(=O)CSc2nc(-c3ccccc3)cc(-c3cccs3)c2C#N)cc1	-15	-3%[38.3 µM]	?	?	?	10µM*
O=C(CSc1nc2ccccc2nc1SCC(=O)N1CCOCC1)N1CCOCC1	-16	10%[38.3 µM]	?	-20%	3%	5%[46.1 µM]
Cn1cc(C(=O)c2ccccc2)cc1-c1nc2ccccc2n1C	6	9%	-30	?	-14%	-30%[46.1 µM]
COc1cccc(/C=C2\CCc3ccccc3C2=O)c1	/	/	/	/	10%	-12%
CCOC(=O)C1=C2c3cc(OC)c(OC)cc3CC(C)(C)N2C(=O)C1=O	/	-4%	-22	-2%	1%	22%
O=C(NC(=S)Nc1ccc(N2CCOCC2)cc1)c1cncc(Br)c1	/	-2%	23	18µM*	?	4%
COCCNC(=O)CC(c1ccccc1)c1ccccc1	1	27%[38.3 µM]	20	14µM*	8%	-3%[46.1 µM]
Fc1cccc(CN2CCN(c3ncccn3)CC2)c1	12	27%[38.3 µM]	14	-14%	13µM*	-18%[46.1 µM]
CCCc1[nH]n(-c2nc3ccccc3s2)c(=O)c1C=NCC(C)C	6	54%[38.3 µM]	0	-16%	13µM*	-18%[46.1 µM]
Cc1ccc(N2C(=O)C3CC(c4ccccc4)=C4C5C=CC(C6C(=O)N(c7ccc(C)cc7C)C(=O)C56)C4C3C2=O)c(C)c1 (configuration not stated)	3	11%[38.3 µM]	-30	-4%	8%	-5%[46.1 µM]
N#Cc1cc(-c2ccccc2)cnc1Cl	1[1.84 µM]	25%[38.3 µM]	21	-15%	3.5µM*	?
CC1(C)CC(=O)c2cc(O)ccc2O1	/	0%	35	-14%	-8%	11%
O=C(CCN1C(=O)COc2ccccc21)NCc1cccs1	-2	-7%[38.3 µM]	?	-2%	-7%	11%[46.1 µM]
